We go through 34 compounds from PubChem BioAssay (Tox21).

Records with an inconclusive call do not appear. The source made the active and inactive calls. Unless noted, the call rests on the fitted dose curve; in most records, active means well fitted activation curve with a large enough effect in the repeat runs; inconclusive means weak or mixed curves; inactive means no such curve, though single readings can be large or run the other way.
On the % scale 0 is the no-effect control and ±100 the full control effect.

One assay is described as follows: qHTS assay for small molecules that induce genotoxicity in human embryonic kidney cells expressing luciferase-tagged ATAD5 (AID 651632). Further: nearly all actives have a fitted effect of over 15% in size. The following applies: HEK293T ATAD5-luciferase induction, 16 h; series mostly up to 83.3 µM; activation: at the top concentration. In outline:
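ATAD5-luc HEK293T, 2,000 cells/well; cpd or DMSO pin-transferred; 16 hr, 37C/5% CO2; Amplite 30 min RT; luminescence.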
On the technique in general: In qHTS, concentration-response curves come from the screen itself.
With `CC(C)=CCCC(C)CC(=O)O` (stereo not drawn), the “activation” value is 1.87% (inactive).
With `C=C1CC[C@H]2C[C@@H]1C2(C)C`, the “activation” value is -1.34% (inactive).
The same measure, in the same setting: the same measure for `CC(C)OC(=O)c1ccccc1`: -2.62% [at 95.3 µM] (inactive); for `O=Cc1cccc([N+](=O)[O-])c1`: 0.767% (inactive).
Turning to `CCOC(=O)Nc1ccc(NCc2ccc(F)cc2)nc1N`, the Potency entry is “inactive”.
Regarding `Cc1ccc(C#N)cc1`, the “activation” value was -1.23% (inactive).
Same read-out and setting: the same measure for `CCC=O`: 0.629% [at 95.3 µM] (inactive); for `CC/C=C\CC/C=C/CO`: 0.462% (inactive); for `COC(=O)CCSCCC(=O)OC`: 1.33% (inactive).
Take `FC1(F)C(F)(F)C(F)(F)C2(F)C(F)(F)C(F)(F)C(F)(F)C(F)(F)C2(F)C1(F)F` (stereo not drawn): the “activation” value is 2.89% (inactive).
Take `Cc1[nH]c(=O)c(C#N)cc1-c1ccc2nccn2c1`: the “activation” value was 3.06% (inactive).
With `CCO/C([O-])=N/c1c[n+](N2CCOCC2)no1`, the “activation” value was 0.435% [at 39.1 µM] (inactive).
On the same count and under the same terms, the figure for `OC1CCCCC1c1ccccc1` (stereo not drawn) is 1.6% (inactive); for `CC(C)(O)C(=O)c1ccccc1` it is -0.57% (inactive).
The same measure, in the same setting: the same measure for `C[C@H](NC(CCc1ccccc1)C(=O)O)C(=O)N1CCC[C@H]1C(=O)O` (stereo partly drawn): 4.5% (inactive).
The same measure, in the same setting: the same measure for `Nc1c[n+](N2CCOCC2)no1`: 1.66% (inactive); for `Cc1nc2c([nH]1)c(=O)n(C)c(=O)n2Cc1ccco1`: 3.78% (inactive); for `CC(=O)N(CC(O)CO)c1c(I)c(C(=O)NCCO)c(I)c(C(=O)NCC(O)CO)c1I` (stereo not drawn): 3.4% (inactive).
On to `NCCCNCCSP(=O)(O)O`, for which the “activation” value was -1.79% (inactive).
Still for that read-out and setting: the same measure for `CC(=O)OC/C=C(\C)CC/C=C(\C)CCC=C(C)C`: 1.12% (inactive); for `C=C(C)CS(=O)(=O)O`: 1.13% (inactive).
In the case of `NC(CSCC(=O)O)C(=O)O` (stereo not drawn), the “activation” value was 3.69% (inactive).
Still for that read-out and setting: the same measure for `CO/N=C(/C(=O)N[C@@H]1C(=O)N2C(C(=O)OCOC(=O)C(C)(C)C)=C(C)CS[C@H]12)c1csc(N)n1`: 3.82% (inactive).
For `CC(C)(c1ccc(O)cc1)c1ccc(O)cc1`, the Potency result was “inactive”.
On to `O=C1CCCN1C1CCCCC1`, for which the “activation” value was -4.68% (inactive).
On to `CC(C)NC(=O)NC(C)C`, for which the “activation” value is -1.49% (inactive).
Still for that read-out and setting: the figure for `CC(C)(C)c1nnc(NS(=O)(=O)c2ccccc2)s1` is 1.29% (inactive); for `O=C(O)CN(CCOCCOCCN(CC(=O)O)CC(=O)O)CC(=O)O` it is 1.08% (inactive).
Turning to `CCCCNC(=O)NCCCC`, the “activation” value was -3.06% (inactive).

A further assay is described as follows: qHTS assay for small molecule agonists of the p53 signaling pathway - cell viability (AID 651633; calls by dose curve;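 further: p53RE-bla HCT reporter cells with a stable beta-lactamase p53 reporter; nearly all actives have a fitted effect of over 30% in size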). The conditions noted are these: p53RE-bla HCT-116 viability, ATP luminescence, 16 h; series mostly up to 83.3 µM; activity change, negative = cytotoxicity: at the top concentration. In outline: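 p53RE-bla cells, seeded at 4,000 per well and rested 5 h at 37 C/5% CO2, received compounds in DMSO for 16 h at 37 C. CellTiter-Glo was then added, and luminescence was read after 30 min at room temperature to gauge cytotoxicity.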
With `NCCc1cnc[nH]1`, the “activity change, negative = cytotoxicity” value was 17.4% (inactive).
With `C=C1CC[C@H]2C[C@@H]1C2(C)C`, the “activity change, negative = cytotoxicity” value is 16.9% (inactive).
On the same count and under the same terms, the same measure for `CC(C)OC(=O)c1ccccc1`: 6.01% [at 95.3 µM] (inactive).
On the same count and under the same terms, the same measure for `O=Cc1cccc([N+](=O)[O-])c1`: 19.4% (inactive); for `Cc1ccc(C#N)cc1`: -16.7% (inactive).
Consider `CCC=O`, for which the “activity change, negative = cytotoxicity” value was 18.9% [at 95.3 µM] (inactive).
Consider `CC/C=C\CC/C=C/CO`, for which the “activity change, negative = cytotoxicity” value was -14.4% (inactive).
Regarding `Cc1[nH]c(=O)c(C#N)cc1-c1ccc2nccn2c1`, the “activity change, negative = cytotoxicity” value is -15.5% (inactive).
On the same count and under the same terms, the same measure for `CCO/C([O-])=N/c1c[n+](N2CCOCC2)no1`: 14.6% [at 39.1 µM] (inactive).
Regarding `OC1CCCCC1c1ccccc1` (stereo not drawn), the “activity change, negative = cytotoxicity” value was -1.5% (inactive).
The same measure, in the same setting: the same measure for `CC(C)(O)C(=O)c1ccccc1`: -8.38% (inactive).
As for `COC(=O)C1=C(C)NC(C)=C(C(=O)OC)C1c1ccccc1[N+](=O)[O-]`, the call was inactive.
On to `CCOc1ccc(C(=O)OCCN(CC)CC)cc1`, for which the “activity change, negative = cytotoxicity” value was 13.1% (inactive).
Still for that read-out and setting: the figure for `CCCCCCCCCCCCCCCCC` is 7.19% (inactive).
On the same count and under the same terms, the same measure for `CC(C)(C)c1ccc(O)c(O)c1`: -14.7% [at 95.3 µM] (inactive).
Still for that read-out and setting: the same measure for `C=C(C)CS(=O)(=O)O`: -13.4% (inactive).
As to `NC(CSCC(=O)O)C(=O)O` (stereo not drawn), the “activity change, negative = cytotoxicity” value was 14.3% (inactive).
For `CC(C)NC(=O)NC(C)C`, the “activity change, negative = cytotoxicity” value was 5.69% (inactive).
On the same count and under the same terms, the figure for `O=C(O)CN(CCOCCOCCN(CC(=O)O)CC(=O)O)CC(=O)O` is 8.42% (inactive).
